The target of experiment [1] is T1, Ephrin type-B receptor 2 (Homo sapiens) (UniProt P29323).
T1 sequence (whole entry): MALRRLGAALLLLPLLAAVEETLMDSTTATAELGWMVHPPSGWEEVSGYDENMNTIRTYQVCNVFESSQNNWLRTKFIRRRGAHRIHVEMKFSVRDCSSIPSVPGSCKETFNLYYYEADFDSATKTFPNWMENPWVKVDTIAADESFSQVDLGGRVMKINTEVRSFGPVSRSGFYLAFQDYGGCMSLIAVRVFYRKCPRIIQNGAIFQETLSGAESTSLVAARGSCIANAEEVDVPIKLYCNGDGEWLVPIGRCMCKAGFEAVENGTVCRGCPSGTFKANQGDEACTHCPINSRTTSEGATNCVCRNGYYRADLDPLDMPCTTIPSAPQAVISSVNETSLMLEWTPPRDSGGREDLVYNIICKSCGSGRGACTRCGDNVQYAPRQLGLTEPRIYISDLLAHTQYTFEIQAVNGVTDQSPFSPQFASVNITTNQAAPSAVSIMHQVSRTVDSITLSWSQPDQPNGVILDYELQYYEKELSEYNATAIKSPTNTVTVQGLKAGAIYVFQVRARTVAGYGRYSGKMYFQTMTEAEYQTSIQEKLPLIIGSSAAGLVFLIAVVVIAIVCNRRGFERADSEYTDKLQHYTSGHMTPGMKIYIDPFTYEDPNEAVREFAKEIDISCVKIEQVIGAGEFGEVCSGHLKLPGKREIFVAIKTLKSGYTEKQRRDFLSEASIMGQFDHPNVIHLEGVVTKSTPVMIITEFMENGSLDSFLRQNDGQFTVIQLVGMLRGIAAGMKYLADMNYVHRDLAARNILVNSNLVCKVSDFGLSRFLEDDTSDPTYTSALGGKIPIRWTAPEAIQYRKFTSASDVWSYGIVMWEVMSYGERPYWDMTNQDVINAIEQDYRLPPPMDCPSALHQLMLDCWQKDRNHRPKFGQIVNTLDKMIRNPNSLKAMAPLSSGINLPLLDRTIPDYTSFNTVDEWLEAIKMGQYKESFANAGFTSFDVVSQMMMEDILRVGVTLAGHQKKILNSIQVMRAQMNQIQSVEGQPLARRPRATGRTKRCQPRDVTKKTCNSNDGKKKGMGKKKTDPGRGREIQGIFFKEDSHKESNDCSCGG
The conditions noted are these: at 1 µM.

For experiment [2], the target named is T2, Ephrin type-B receptor 3 (Homo sapiens) (UniProt P54753).
T2 sequence (whole entry): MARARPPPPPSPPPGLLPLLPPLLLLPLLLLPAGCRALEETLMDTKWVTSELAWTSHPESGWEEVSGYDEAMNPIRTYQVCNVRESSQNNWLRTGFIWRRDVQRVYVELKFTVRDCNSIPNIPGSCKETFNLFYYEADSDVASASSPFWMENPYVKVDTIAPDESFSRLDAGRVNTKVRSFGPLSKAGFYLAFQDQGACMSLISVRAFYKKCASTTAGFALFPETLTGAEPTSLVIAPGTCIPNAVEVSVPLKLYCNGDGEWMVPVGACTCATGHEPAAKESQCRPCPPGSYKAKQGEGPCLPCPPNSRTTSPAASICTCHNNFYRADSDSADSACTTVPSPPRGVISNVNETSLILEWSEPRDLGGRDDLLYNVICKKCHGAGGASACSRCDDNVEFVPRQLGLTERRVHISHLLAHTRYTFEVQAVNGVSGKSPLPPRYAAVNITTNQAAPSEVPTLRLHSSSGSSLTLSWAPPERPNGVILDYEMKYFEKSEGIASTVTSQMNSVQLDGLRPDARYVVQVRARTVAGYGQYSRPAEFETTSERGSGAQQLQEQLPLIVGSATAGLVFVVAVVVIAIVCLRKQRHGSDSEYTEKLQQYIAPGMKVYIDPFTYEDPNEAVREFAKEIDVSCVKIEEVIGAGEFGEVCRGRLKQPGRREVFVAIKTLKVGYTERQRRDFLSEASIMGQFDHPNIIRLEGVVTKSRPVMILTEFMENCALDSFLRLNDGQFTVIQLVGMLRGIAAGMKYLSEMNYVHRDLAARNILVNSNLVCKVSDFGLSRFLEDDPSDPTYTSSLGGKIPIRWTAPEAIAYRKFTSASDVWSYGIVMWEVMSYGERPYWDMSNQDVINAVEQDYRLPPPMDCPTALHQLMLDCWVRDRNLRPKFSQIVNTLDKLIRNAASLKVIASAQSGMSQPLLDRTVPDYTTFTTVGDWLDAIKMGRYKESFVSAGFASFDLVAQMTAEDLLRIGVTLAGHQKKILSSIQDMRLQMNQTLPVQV
The settings on record: at 0.1 µM.

For experiment [3], the target named is T2, Ephrin type-B receptor 3 (Homo sapiens). The settings on record: at 1 µM.
For experiment [4], the target named is T3, Ephrin type-B receptor 4 (Homo sapiens) (UniProt P54760).
T3 sequence (whole entry): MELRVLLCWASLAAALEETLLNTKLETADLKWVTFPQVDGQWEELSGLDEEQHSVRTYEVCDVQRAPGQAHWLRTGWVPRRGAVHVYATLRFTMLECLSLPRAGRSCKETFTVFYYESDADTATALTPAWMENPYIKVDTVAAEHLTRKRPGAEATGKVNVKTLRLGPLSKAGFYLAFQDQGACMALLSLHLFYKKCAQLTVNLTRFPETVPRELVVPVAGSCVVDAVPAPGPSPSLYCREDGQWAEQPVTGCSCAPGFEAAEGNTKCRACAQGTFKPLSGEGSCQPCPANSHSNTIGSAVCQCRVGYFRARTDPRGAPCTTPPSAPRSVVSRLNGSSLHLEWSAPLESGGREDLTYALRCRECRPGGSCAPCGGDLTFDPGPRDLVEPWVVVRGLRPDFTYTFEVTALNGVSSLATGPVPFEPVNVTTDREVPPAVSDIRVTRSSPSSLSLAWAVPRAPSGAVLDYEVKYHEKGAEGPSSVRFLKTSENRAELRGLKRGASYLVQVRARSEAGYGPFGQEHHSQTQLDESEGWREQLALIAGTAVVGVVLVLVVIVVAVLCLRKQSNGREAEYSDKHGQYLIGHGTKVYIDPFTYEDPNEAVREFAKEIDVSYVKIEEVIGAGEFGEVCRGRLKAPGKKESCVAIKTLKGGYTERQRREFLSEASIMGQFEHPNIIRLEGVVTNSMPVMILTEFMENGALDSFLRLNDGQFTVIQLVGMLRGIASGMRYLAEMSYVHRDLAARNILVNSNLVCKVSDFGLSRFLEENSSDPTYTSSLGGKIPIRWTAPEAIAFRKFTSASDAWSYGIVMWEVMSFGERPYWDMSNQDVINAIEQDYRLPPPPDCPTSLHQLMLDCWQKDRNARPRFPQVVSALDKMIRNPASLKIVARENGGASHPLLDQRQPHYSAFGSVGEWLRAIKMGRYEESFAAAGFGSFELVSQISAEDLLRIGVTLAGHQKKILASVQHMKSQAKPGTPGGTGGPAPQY
The conditions noted are these: at 0.1 µM.

Experiment [5] addresses T3, Ephrin type-B receptor 4 (Homo sapiens). The settings on record: at 1 µM.
Experiment [6] deals with Receptor tyrosine-protein kinase erbB-2 (Homo sapiens) (UniProt P04626). The conditions noted are these: at 0.1 µM.
The target is the same in experiment [7]. The settings on record: at 1 µM.
Experiment [8] concerns the target Receptor tyrosine-protein kinase erbB-4 (Homo sapiens) (UniProt Q15303). The settings on record: at 0.1 µM.
The target is the same in experiment [9]. The settings on record: at 1 µM.
For experiment [10], the target named is Tyrosine-protein kinase Fer (Homo sapiens) (UniProt P16591). The conditions noted are these: at 0.1 µM.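 Note: reported figures are averaged percent inhibition of FER.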

The text below walks through data of ChEMBL document CHEMBL1961873, “Compounds: GSK PKIS; Assays: Nanosyn kinase panel” (2012).

The inhibition is the change of the read-out against control, counted positive when it falls.

Tyrosine-protein kinase Fer (Homo sapiens), sequence (P16591 whole entry, looked up): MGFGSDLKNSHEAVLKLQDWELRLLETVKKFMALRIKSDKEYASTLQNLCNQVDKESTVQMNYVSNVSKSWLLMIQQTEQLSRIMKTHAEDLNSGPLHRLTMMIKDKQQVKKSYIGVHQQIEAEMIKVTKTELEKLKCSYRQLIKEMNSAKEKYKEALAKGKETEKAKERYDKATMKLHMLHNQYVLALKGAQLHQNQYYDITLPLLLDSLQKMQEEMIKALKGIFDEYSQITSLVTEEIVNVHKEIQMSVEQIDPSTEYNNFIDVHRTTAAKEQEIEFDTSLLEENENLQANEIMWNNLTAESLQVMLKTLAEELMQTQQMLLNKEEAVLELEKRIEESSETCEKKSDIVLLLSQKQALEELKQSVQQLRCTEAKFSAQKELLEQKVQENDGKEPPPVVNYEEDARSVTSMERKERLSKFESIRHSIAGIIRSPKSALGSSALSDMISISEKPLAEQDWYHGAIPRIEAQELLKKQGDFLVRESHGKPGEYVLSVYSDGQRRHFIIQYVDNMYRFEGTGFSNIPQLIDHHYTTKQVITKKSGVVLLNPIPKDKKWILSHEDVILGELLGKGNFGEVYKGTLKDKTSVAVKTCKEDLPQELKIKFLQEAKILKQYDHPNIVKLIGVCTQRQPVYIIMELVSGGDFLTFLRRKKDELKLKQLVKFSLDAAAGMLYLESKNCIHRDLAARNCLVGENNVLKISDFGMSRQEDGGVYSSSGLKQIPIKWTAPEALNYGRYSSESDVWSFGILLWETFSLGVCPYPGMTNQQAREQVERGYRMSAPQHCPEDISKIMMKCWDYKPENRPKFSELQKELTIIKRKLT
Receptor tyrosine-protein kinase erbB-4 (Homo sapiens), sequence (Q15303 whole entry): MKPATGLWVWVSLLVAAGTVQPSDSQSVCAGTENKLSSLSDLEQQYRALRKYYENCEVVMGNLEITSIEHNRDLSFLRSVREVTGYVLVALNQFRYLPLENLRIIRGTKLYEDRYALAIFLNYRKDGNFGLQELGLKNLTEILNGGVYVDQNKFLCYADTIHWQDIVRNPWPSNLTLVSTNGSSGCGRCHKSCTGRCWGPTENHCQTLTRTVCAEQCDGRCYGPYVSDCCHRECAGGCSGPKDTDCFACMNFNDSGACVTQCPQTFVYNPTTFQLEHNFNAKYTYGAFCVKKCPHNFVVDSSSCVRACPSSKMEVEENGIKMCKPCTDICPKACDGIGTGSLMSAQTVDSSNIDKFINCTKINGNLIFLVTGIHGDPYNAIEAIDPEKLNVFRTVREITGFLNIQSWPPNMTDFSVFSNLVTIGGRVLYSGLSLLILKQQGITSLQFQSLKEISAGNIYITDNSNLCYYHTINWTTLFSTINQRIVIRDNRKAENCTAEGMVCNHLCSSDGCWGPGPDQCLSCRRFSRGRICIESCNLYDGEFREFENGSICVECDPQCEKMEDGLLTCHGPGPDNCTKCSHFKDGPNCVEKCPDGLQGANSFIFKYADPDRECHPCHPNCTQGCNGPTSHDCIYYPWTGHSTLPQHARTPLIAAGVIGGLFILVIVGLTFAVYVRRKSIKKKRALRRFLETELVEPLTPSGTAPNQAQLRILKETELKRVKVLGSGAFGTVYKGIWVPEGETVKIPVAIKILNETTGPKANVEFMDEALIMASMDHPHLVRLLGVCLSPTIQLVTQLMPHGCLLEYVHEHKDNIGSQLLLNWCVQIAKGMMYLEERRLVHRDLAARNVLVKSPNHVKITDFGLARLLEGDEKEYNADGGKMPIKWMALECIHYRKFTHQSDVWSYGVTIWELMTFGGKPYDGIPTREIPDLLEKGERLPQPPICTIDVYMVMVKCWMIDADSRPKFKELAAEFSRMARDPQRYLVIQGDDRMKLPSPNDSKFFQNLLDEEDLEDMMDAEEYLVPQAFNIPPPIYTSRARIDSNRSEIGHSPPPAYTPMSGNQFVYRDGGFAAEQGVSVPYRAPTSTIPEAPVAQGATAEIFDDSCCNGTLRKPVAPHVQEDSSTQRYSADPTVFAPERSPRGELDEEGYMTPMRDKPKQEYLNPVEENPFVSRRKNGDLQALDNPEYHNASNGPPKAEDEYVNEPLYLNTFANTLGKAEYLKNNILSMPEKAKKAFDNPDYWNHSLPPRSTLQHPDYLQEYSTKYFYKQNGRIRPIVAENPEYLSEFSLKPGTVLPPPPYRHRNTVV
Receptor tyrosine-protein kinase erbB-2 (Homo sapiens), sequence (P04626 whole entry): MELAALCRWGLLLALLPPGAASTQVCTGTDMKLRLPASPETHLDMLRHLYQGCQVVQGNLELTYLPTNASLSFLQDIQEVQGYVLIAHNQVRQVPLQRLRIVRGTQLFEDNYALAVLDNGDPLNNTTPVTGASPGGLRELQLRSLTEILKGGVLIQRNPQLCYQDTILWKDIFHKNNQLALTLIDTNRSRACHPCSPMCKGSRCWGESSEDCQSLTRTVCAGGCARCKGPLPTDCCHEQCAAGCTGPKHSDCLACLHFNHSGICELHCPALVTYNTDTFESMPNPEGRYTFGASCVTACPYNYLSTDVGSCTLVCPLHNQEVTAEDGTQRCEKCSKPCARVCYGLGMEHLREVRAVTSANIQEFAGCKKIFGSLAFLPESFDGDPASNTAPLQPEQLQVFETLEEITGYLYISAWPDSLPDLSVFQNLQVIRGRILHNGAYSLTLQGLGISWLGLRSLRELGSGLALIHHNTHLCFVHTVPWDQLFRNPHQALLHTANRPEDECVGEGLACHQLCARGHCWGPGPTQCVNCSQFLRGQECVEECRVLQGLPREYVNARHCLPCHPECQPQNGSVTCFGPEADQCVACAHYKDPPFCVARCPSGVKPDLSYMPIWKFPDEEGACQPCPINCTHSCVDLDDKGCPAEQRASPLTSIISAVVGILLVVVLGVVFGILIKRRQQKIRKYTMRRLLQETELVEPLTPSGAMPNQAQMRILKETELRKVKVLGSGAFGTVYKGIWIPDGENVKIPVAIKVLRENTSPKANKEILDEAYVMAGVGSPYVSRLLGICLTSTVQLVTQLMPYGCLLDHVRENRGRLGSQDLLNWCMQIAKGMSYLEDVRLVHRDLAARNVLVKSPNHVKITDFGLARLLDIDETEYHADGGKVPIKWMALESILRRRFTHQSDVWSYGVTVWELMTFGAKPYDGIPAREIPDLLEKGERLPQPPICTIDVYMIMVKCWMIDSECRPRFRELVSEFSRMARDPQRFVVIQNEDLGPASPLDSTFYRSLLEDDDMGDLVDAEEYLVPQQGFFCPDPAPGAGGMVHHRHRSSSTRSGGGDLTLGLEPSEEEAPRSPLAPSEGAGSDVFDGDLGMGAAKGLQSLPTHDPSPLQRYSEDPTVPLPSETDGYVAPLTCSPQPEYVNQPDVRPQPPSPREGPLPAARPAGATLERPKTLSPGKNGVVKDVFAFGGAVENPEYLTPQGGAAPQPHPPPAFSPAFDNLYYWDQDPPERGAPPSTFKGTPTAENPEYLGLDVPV

As for `Cc1ccc2c(c1)/C(=N/Nc1ccc(S(N)(=O)=O)cc1)C(=O)N2`, the inhibition is -1.87% in [1]; 2.46% in [2]; -0.26% in experiment [3]; 0.65% in experiment [4]; 0.71% in experiment [5]; 0.1% in experiment [6]. Further, the inhibition was -4.77% in experiment [7], 6.45% in [8], 7.37% in [9] and 1.02% in experiment [10].
As for `Cc1cc(Cl)cc2c1NC(=O)C2=NNc1ccc(S(N)(=O)=O)cc1`, the inhibition in experiment [1] was found to be 1.31%; in experiment [2] it was 3.65%; in experiment [3], 1.13%; in experiment [4], 1.3%; in experiment [5], 1.46%; in [6], 2.46%. The inhibition in [7] amounted to 3.15%; in [8], 6.08%; in experiment [9] it was 6.7%; in experiment [10] it was 2.65%.
Turning to `O=C(Nc1ccc(Oc2ccc3[nH]c(NC(=O)c4ccco4)nc3c2)cc1)Nc1cc(C(F)(F)F)ccc1F`, the inhibition in [1] is 78.3%; in experiment [2], 2.25%; in experiment [3], 24.2%; in experiment [4], 8.82%; in experiment [5] it was 63.8%; in experiment [6], -0.1%. Further, the inhibition in experiment [7] was -0.1%; in [8], -1.74%; in [9] it was -5.16%; in experiment [10], 3.08%.
On to `Cc1cc(O)cc(C)c1/C=C/c1cncc(C(=O)N(C)C)c1`, for which the inhibition stood at 22.5% in experiment [1]; 5.26% in [2]; 5.69% in experiment [3]; 3.23% in experiment [4]; 7.53% in [5]; 1.35% in experiment [6]. For the same compound, the inhibition in [7] was -0.95%; in experiment [8], 9.24%; in [9], 7.51%; in experiment [10] it was 3.43%.
`FC(F)(F)c1ccc(-c2nn3ncccc3c2-c2ccnc(Nc3ccc4c(c3)OCCO4)n2)cc1`: the inhibition was 36.7% in [1]; -5.93% in experiment [2]; -4.69% in experiment [3]; 0.48% in experiment [4]; 10.2% in experiment [5]; 3.02% in experiment [6]. Moreover, the inhibition was 12.5% in experiment [7], 6.46% in [8], 43.5% in experiment [9] and 7.67% in [10].
Turning to `COc1cccc(-n2nc(C)c3c(N/N=C(\C)c4ccncc4)ncnc32)c1`, the inhibition in experiment [1] came to 3.31%; in [2], 1.98%; in [3], 0.96%; in [4], 0.44%; in experiment [5], 1.01%; in experiment [6], 0.07%. Moreover, the inhibition in experiment [7] is 2.47%; in [8], 0.79%; in experiment [9], -0.06%; in [10], 1.02%.
On to `Nc1nccc(-c2c(-c3ccc(F)cc3)nn3cc(C(F)(F)F)ccc23)n1`, for which the inhibition in [1] is 5.83%; in experiment [2], -0.56%; in experiment [3], 3.25%; in [4], 0.18%; in experiment [5], 1.91%; in experiment [6], 2.01%. The inhibition in experiment [7] came to 3.5%; in experiment [8] it was 2.34%; in experiment [9], 11.4%; in [10], 5.04%.
As to `CN(C)CCCn1c(-c2nonc2N)nc2cnccc21`, the inhibition in [1] amounted to 5.68%; in [2], 5.3%; in experiment [3], 2.05%; in experiment [4], 3.38%; in [5] it was 2.2%; in experiment [6], 5.72%. Besides, the inhibition is 4.73% in experiment [7], 17.3% in [8], 16.3% in [9] and 1.8% in experiment [10].
